Measurements taken from article PMC11006913.
Residue numbers refer to the chain shown, from its start.

Columns and labels:
Assay in all cases: PBM; 200 nM protein, PBS
Conditions in all cases: dsDNA, one strand shown
NKX2-5 [1] = biological target: NKX2-5 (Homo sapiens, UniProt P52952 125-210, R139K)
VENTX [2] = biological target: T1, VENTX (Homo sapiens, UniProt O95231 78-163, R121Q)
T1 sequence: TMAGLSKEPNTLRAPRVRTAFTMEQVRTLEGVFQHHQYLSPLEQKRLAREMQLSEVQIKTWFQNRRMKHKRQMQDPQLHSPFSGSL

VENTX [3] = biological target: T2, VENTX (Homo sapiens, UniProt O95231 78-163)
T2 sequence: T1 sequence with Q44R

VENTX [4] = biological target: T3, VENTX (Homo sapiens, UniProt O95231 78-163, Y115F)
T3 sequence: T1 sequence with Y38F, Q44R

MSX2 [5] = biological target: MSX2 (Homo sapiens, UniProt P35548 130-214, R199I)
Chain of MSX2 (Homo sapiens, UniProt P35548 130-214, R199I) (P35548 130-214 R199I): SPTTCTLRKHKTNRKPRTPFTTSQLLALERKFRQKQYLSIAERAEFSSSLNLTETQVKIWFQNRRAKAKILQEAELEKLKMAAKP

MSX2 [6] = biological target: MSX2 (Homo sapiens, UniProt P35548 130-214)
Chain of MSX2 (Homo sapiens, UniProt P35548 130-214) (P35548 130-214): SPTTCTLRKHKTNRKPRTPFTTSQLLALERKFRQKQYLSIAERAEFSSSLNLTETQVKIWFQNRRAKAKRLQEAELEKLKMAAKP

MSX2 [7] = biological target: MSX2 (Homo sapiens, UniProt P35548 130-214, F161Y)
Chain of MSX2 (Homo sapiens, UniProt P35548 130-214, F161Y) (P35548 130-214 F161Y): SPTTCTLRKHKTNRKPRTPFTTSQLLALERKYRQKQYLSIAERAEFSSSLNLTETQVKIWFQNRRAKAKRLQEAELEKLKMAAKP

NKX2-5 [8] = biological target: NKX2-5 (Homo sapiens, UniProt P52952 125-210)
Chain of NKX2-5 (Homo sapiens, UniProt P52952 125-210) (P52952 125-210): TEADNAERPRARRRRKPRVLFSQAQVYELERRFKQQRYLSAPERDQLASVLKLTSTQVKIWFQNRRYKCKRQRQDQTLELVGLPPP

NKX2-4 [9] = biological target: T4, NKX2-4 (Homo sapiens, UniProt Q9H2Z4 175-261, P217L)
T4 sequence: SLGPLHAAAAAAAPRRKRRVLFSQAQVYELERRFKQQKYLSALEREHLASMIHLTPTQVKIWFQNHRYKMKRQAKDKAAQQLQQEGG

NKX2-4 [10] = biological target: T5, NKX2-4 (Homo sapiens, UniProt Q9H2Z4 175-261, T231S)
T5 sequence: T4 sequence with L43P, T57S

NKX2-4 [11] = biological target: T6, NKX2-4 (Homo sapiens, UniProt Q9H2Z4 175-261)
T6 sequence: T4 sequence with L43P

NKX2-4 [12] = biological target: T7, NKX2-4 (Homo sapiens, UniProt Q9H2Z4 175-261, R246Q)
T7 sequence: T4 sequence with L43P, R72Q

HOXD13 [13] = biological target: HOXD13 (Homo sapiens, UniProt P35453 263-343, T313R)
Chain of HOXD13 (Homo sapiens, UniProt P35453 263-343, T313R) (P35453 263-343 T313R): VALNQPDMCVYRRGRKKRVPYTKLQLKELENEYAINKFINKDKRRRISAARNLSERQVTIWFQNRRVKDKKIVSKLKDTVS

HOXD13 [14] = biological target: HOXD13 (Homo sapiens, UniProt P35453 263-343)
Chain of HOXD13 (Homo sapiens, UniProt P35453 263-343) (P35453 263-343): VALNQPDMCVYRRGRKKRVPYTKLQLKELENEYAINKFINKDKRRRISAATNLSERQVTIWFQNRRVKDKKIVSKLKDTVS

HOXD13 [15] = biological target: HOXD13 (Homo sapiens, UniProt P35453 263-343, T313A)
Chain of HOXD13 (Homo sapiens, UniProt P35453 263-343, T313A) (P35453 263-343 T313A): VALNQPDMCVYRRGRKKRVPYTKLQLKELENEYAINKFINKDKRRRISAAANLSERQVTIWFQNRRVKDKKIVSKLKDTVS

NKX2-6 [16] = biological target: T8, NKX2-6 (Homo sapiens, UniProt A6NCS4 118-204, R150C)
T8 sequence: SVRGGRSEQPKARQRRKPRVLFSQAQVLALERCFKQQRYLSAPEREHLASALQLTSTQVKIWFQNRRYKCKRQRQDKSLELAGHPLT

NKX2-6 [17] = biological target: T9, NKX2-6 (Homo sapiens, UniProt A6NCS4 118-204, F151L)
T9 sequence: T8 sequence with C33R, F34L

HOXC10 [18] = biological target: HOXC10 (Homo sapiens, UniProt Q9NYD6 254-340)
Chain of HOXC10 (Homo sapiens, UniProt Q9NYD6 254-340) (Q9NYD6 254-340): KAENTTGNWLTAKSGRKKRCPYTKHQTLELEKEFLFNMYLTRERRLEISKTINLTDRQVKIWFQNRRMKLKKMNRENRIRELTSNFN

HOXC10 [19] = biological target: HOXC10 (Homo sapiens, UniProt Q9NYD6 254-340, K271E)
Chain of HOXC10 (Homo sapiens, UniProt Q9NYD6 254-340, K271E) (Q9NYD6 254-340 K271E): as the sequence (Q9NYD6 254-340) above, with K18E counted along it

NKX2-6 [20] = biological target: T10, NKX2-6 (Homo sapiens, UniProt A6NCS4 118-204)
T10 sequence: T8 sequence with C33R

Chain of NKX2-5 (Homo sapiens, UniProt P52952 125-210, R139K) (P52952 125-210 R139K): as the sequence (P52952 125-210) above, with R15K counted along it

CTGGCCAG
binding signal (NKX2-5 [1]): 8.81 upbm affinity estimate (log intensity, higher = more binding, comparable within an allelic series) | binding signal (VENTX [2]): 8.26 upbm affinity estimate (log intensity, higher = more binding, comparable within an allelic series) | binding signal (VENTX [3]): 8.37 upbm affinity estimate (log intensity, higher = more binding, comparable within an allelic series) | binding signal (VENTX [4]): 8.37 upbm affinity estimate (log intensity, higher = more binding, comparable within an allelic series) | binding signal (MSX2 [5]): 9.71 upbm affinity estimate (log intensity, higher = more binding, comparable within an allelic series) | binding signal (MSX2 [6]): 9.79 upbm affinity estimate (log intensity, higher = more binding, comparable within an allelic series) | binding signal (MSX2 [7]): 9.83 upbm affinity estimate (log intensity, higher = more binding, comparable within an allelic series) | binding signal (NKX2-5 [8]): 8.9 upbm affinity estimate (log intensity, higher = more binding, comparable within an allelic series)

ATCGGTGG
binding signal (NKX2-5 [1]): 8.85 upbm affinity estimate (log intensity, higher = more binding, comparable within an allelic series) | binding signal (NKX2-4 [9]): 9.32 upbm affinity estimate (log intensity, higher = more binding, comparable within an allelic series) | binding signal (NKX2-4 [10]): 9.63 upbm affinity estimate (log intensity, higher = more binding, comparable within an allelic series) | binding signal (NKX2-4 [11]): 9.38 upbm affinity estimate (log intensity, higher = more binding, comparable within an allelic series) | binding signal (NKX2-4 [12]): 9.32 upbm affinity estimate (log intensity, higher = more binding, comparable within an allelic series) | binding signal (NKX2-5 [8]): 8.79 upbm affinity estimate (log intensity, higher = more binding, comparable within an allelic series)

CACTCGAA
binding signal (NKX2-5 [1]): 12 upbm affinity estimate (log intensity, higher = more binding, comparable within an allelic series) | binding signal (NKX2-4 [9]): 12.5 upbm affinity estimate (log intensity, higher = more binding, comparable within an allelic series) | binding signal (NKX2-4 [10]): 13 upbm affinity estimate (log intensity, higher = more binding, comparable within an allelic series) | binding signal (NKX2-4 [11]): 12.5 upbm affinity estimate (log intensity, higher = more binding, comparable within an allelic series) | binding signal (NKX2-4 [12]): 13.1 upbm affinity estimate (log intensity, higher = more binding, comparable within an allelic series) | binding signal (NKX2-5 [8]): 11.9 upbm affinity estimate (log intensity, higher = more binding, comparable within an allelic series)

CCGACCTC
binding signal (NKX2-5 [1]): 8.77 upbm affinity estimate (log intensity, higher = more binding, comparable within an allelic series) | binding signal (VENTX [2]): 7.98 upbm affinity estimate (log intensity, higher = more binding, comparable within an allelic series) | binding signal (VENTX [3]): 7.99 upbm affinity estimate (log intensity, higher = more binding, comparable within an allelic series) | binding signal (VENTX [4]): 8.1 upbm affinity estimate (log intensity, higher = more binding, comparable within an allelic series) | binding signal (HOXD13 [13]): 9.52 upbm affinity estimate (log intensity, higher = more binding, comparable within an allelic series) | binding signal (HOXD13 [14]): 9.45 upbm affinity estimate (log intensity, higher = more binding, comparable within an allelic series) | binding signal (HOXD13 [15]): 9.44 upbm affinity estimate (log intensity, higher = more binding, comparable within an allelic series) | binding signal (NKX2-5 [8]): 8.83 upbm affinity estimate (log intensity, higher = more binding, comparable within an allelic series)

CACTTCAA
binding signal (NKX2-5 [1]): 12.4 upbm affinity estimate (log intensity, higher = more binding, comparable within an allelic series) | binding signal (NKX2-4 [9]): 12.6 upbm affinity estimate (log intensity, higher = more binding, comparable within an allelic series) | binding signal (NKX2-4 [10]): 13 upbm affinity estimate (log intensity, higher = more binding, comparable within an allelic series) | binding signal (NKX2-4 [11]): 12.5 upbm affinity estimate (log intensity, higher = more binding, comparable within an allelic series) | binding signal (NKX2-6 [16]): 11.6 upbm affinity estimate (log intensity, higher = more binding, comparable within an allelic series) | binding signal (NKX2-4 [12]): 13.1 upbm affinity estimate (log intensity, higher = more binding, comparable within an allelic series) | binding signal (NKX2-6 [17]): 10.9 upbm affinity estimate (log intensity, higher = more binding, comparable within an allelic series) | binding signal (NKX2-5 [8]): 12.4 upbm affinity estimate (log intensity, higher = more binding, comparable within an allelic series)

CCTGGGCC
binding signal (NKX2-5 [1]): 8.72 upbm affinity estimate (log intensity, higher = more binding, comparable within an allelic series) | binding signal (VENTX [2]): 7.97 upbm affinity estimate (log intensity, higher = more binding, comparable within an allelic series) | binding signal (VENTX [3]): 8.01 upbm affinity estimate (log intensity, higher = more binding, comparable within an allelic series) | binding signal (HOXC10 [18]): 10.1 upbm affinity estimate (log intensity, higher = more binding, comparable within an allelic series) | binding signal (VENTX [4]): 7.99 upbm affinity estimate (log intensity, higher = more binding, comparable within an allelic series) | binding signal (HOXC10 [19]): 9.99 upbm affinity estimate (log intensity, higher = more binding, comparable within an allelic series) | binding signal (NKX2-5 [8]): 8.87 upbm affinity estimate (log intensity, higher = more binding, comparable within an allelic series)

CGGTGCAG
binding signal (NKX2-5 [1]): 8.83 upbm affinity estimate (log intensity, higher = more binding, comparable within an allelic series) | binding signal (NKX2-4 [9]): 9.49 upbm affinity estimate (log intensity, higher = more binding, comparable within an allelic series) | binding signal (NKX2-4 [10]): 9.46 upbm affinity estimate (log intensity, higher = more binding, comparable within an allelic series) | binding signal (NKX2-4 [11]): 9.46 upbm affinity estimate (log intensity, higher = more binding, comparable within an allelic series) | binding signal (NKX2-4 [12]): 9.48 upbm affinity estimate (log intensity, higher = more binding, comparable within an allelic series) | binding signal (NKX2-5 [8]): 8.91 upbm affinity estimate (log intensity, higher = more binding, comparable within an allelic series)

TAAGTGTA
binding signal (NKX2-5 [1]): 12.5 upbm affinity estimate (log intensity, higher = more binding, comparable within an allelic series) | binding signal (NKX2-4 [9]): 12.4 upbm affinity estimate (log intensity, higher = more binding, comparable within an allelic series) | binding signal (NKX2-4 [10]): 12.8 upbm affinity estimate (log intensity, higher = more binding, comparable within an allelic series) | binding signal (NKX2-4 [11]): 12.3 upbm affinity estimate (log intensity, higher = more binding, comparable within an allelic series) | binding signal (NKX2-6 [16]): 11.7 upbm affinity estimate (log intensity, higher = more binding, comparable within an allelic series) | binding signal (NKX2-6 [20]): 13.4 upbm affinity estimate (log intensity, higher = more binding, comparable within an allelic series) | binding signal (NKX2-4 [12]): 12.9 upbm affinity estimate (log intensity, higher = more binding, comparable within an allelic series) | binding signal (NKX2-6 [17]): 10.9 upbm affinity estimate (log intensity, higher = more binding, comparable within an allelic series) | binding signal (NKX2-5 [8]): 12.4 upbm affinity estimate (log intensity, higher = more binding, comparable within an allelic series)

TACCGGTA
binding signal (NKX2-5 [1]): 8.84 upbm affinity estimate (log intensity, higher = more binding, comparable within an allelic series) | binding signal (NKX2-4 [9]): 9.99 upbm affinity estimate (log intensity, higher = more binding, comparable within an allelic series) | binding signal (NKX2-4 [10]): 10.1 upbm affinity estimate (log intensity, higher = more binding, comparable within an allelic series) | binding signal (NKX2-4 [11]): 9.94 upbm affinity estimate (log intensity, higher = more binding, comparable within an allelic series) | binding signal (NKX2-4 [12]): 10.1 upbm affinity estimate (log intensity, higher = more binding, comparable within an allelic series) | binding signal (NKX2-5 [8]): 8.86 upbm affinity estimate (log intensity, higher = more binding, comparable within an allelic series)
